The values that follow come from PubChem BioAssay (NCATS).

Records with an inconclusive call do not appear. Unmarked numbers belong to inactive results. Activity calls are given as the source filed them. Unless noted, the call rests on the fitted dose curve; in most records, active means well fitted curve in the direction sought with a large enough effect; inconclusive means small, poorly fitted or top-dose-only effect, or another doubt; inactive means no such curve, though single readings can be large; an effect the other way counts as inactive or inconclusive.

A short description of one assay: qHTS Assay for Identification of Small Molecule Inducers of Hypoxia Response (AID 2120; active means well fitted curve in the direction sought with a large enough effect in the signal ratio, with a control signal flat, not every such curve was filed as active; the % refers to the signal ratio; further: 0% is about no effect). To be noted: hypoxia response reporter cells, beta-lactamase ratio readout; series mostly up to 104 µM; activation: at the top concentration. In a few lines: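 HRE-bla ME-180 cells in Opti-MEM with 0.5% dialyzed FBS, pre-plated 4-5 h, then compound titration for 17 h at 37 degrees Celsius. CCF4 loaded 2.5 h at room temperature; 460/530 nm ratio gave %Activity and AC50 for induction.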
(In general: Quantitative high-throughput screening tests each substance at several concentrations.)
Turning to `Oc1cc(Cl)c(Cl)cc1Cl`, the “activation” value is 2.56%.

Turning to `Clc1ccccc1Cl`, the “activation” value is 0.0093%.

For `O=C/C=C/c1ccccc1`, the outcome was inactive.

`O=Cc1ccco1`: the “activation” value was -0.604%.

With `C[C@]12CCC(=O)C[C@@H]1CC[C@@H]1[C@@H]2CC[C@]2(C)[C@@H](O)CC[C@@H]12`, the “activation” value is 6.04%.

For the compound `CCCCCCCCOC(=O)c1ccccc1C(=O)OCCCCCCCC`, the “activation” value was 0.595%.

Turning to `O=CC=O`, the “activation” value is -0.0278%.

`S=C=S`: the “activation” value was -0.0403%.

For `O=[N+]([O-])c1ccccc1`, the “activation” value is 1.52%.

With `ClCC1CO1` (stereo unspecified), the “activation” value was 0.297%.

`ClC=C(Cl)Cl`: the “activation” value was 0.826%.

For the compound `[O]=[Cd]`, the “activation” value was -0.302%.

Consider `O=C1CCO1`, for which the “activation” value was 0.307%.

Take `CCOC(=O)c1ccccc1C(=O)OCC`: the outcome was inactive.

On to `CC(C)CCON=O`, for which the “activation” value was 0.633%.

Consider `C[C@H]1CCC[C@H](O)CCCCCc2cc(O)cc(O)c2C(=O)O1`, for which the “activation” value is 0.902%.

On to `ClC(Cl)(Cl)Cl`, for which the outcome was inactive.

Regarding `C=CCN=C=S`, the “activation” value was -0.604%.

The nature of another assay: Cytometric Cell-Based qHTS for Inhibitors of the mTORC1 Signaling Pathway in MEF (Tsc2-/-, p53-/-) Cells (AID 2660).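 Further: Tsc2 and p53 null MEFs carrying empty vector with compound for 24 h; percent of cells above a phospho-rpS6 to PI ratio cutoff in each well; plate controls were DMSO for no effect and rapamycin for full effect.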 The settings on record: mTORC1 pathway cytometry; series mostly up to 38.3 µM; activity change, negative = inhibition: at the top concentration. The procedure, abridged: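 Percent of cells positive for normalized phospho-S6 staining is reported, with the cutoff set from rapamycin (7.5 nM) versus DMSO wells. Tsc2-/-, p53-/- MEFs received compound for 24 hrs.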
For `CCCN1CCC[C@@H](c2cccc(O)c2)C1`, the “activity change, negative = inhibition” value was 10%.

In the case of `N#C/C(=C/c1ccc(O)c(O)c1)C(N)=S`, the “activity change, negative = inhibition” value was 2.21%.

Turning to `C[C@H](N)Cc1cccc(C(F)(F)F)c1`, the “activity change, negative = inhibition” value is 0.469%.

Turning to `C=CCN(C1=NCCN1)c1c(Cl)cccc1Cl`, the “activity change, negative = inhibition” value was 3.53%.

On to `CCCN1CCc2cccc3c2[C@H]1Cc1ccc(O)c(O)c1-3`, for which the “activity change, negative = inhibition” value is -0.819%.

For the compound `C=CCN1CCc2cccc3c2[C@H]1Cc1ccc(O)c(O)c1-3`, the “activity change, negative = inhibition” value was -29.5%.

For `N=C(N)c1ccc(CS(=O)(=O)F)cc1`, the “activity change, negative = inhibition” value is 3.15%.

As to `CCCC[N+]1(C)C2CC(OC(=O)[C@H](CO)c3ccccc3)CC1C1OC12` (stereo partly specified), the “activity change, negative = inhibition” value is 2.78%.

As for `COc1ccc2c(c1O)-c1cccc3c1[C@@H](C2)N(C)CC3`, the “activity change, negative = inhibition” value was -8%.

Consider `CN1CC[C@@]2(C)c3cc(OC(=O)Nc4ccccc4)ccc3N(C)[C@@H]12`, for which the “activity change, negative = inhibition” value was -6.03%.

On to `CC(=O)OCC1=C(C(=O)O)N2C(=O)[C@@H](NC(=O)CCC[C@@H](N)C(=O)O)[C@H]2SC1`, for which the “activity change, negative = inhibition” value is -4.25%.

On to `CCN1C[C@@]2(COC)C3[C@@H](OC)C4[C@@H]1C3([C@@H]1C[C@]3(O)[C@H](OC(=O)c5ccccc5)[C@@H]1[C@]4(OC(C)=O)[C@@H](O)[C@@H]3OC)[C@H](OC)C[C@H]2O`, for which the “activity change, negative = inhibition” value was 2.76%.

`CC(C)[C@@]1(NC(=O)[C@@H]2C[C@@H]3c4cccc5[nH]cc(c45)C[C@H]3N(C)C2)O[C@@]2(O)[C@@H]3CCCN3C(=O)[C@H](Cc3ccccc3)N2C1=O`: the “activity change, negative = inhibition” value was 4.82%.

Consider `CC(C)(O)[C@@H]1C2OC(=O)[C@@H]1[C@]1(O)C[C@H]3O[C@]34C(=O)O[C@H]2[C@]14C` (tested in a mixture with another compound), for which the “activity change, negative = inhibition” value is -0.113%.

For `N#CCCN`, the “activity change, negative = inhibition” value was 4.05%.

With `N[C@@H](Cn1ccc(=O)[nH]c1=O)C(=O)O`, the “activity change, negative = inhibition” value is 0.489%.

Consider `Cc1cc([C@@H]2CCCN2C)on1`, for which the “activity change, negative = inhibition” value is 3.53%.

`C[N+]1(C)CCc2cc3c(cc2[C@H]1[C@@H]1OC(=O)c2c1ccc1c2OCO1)OCO3`: the “activity change, negative = inhibition” value was -2.24%.

Take `COc1ccc2c(c1)c(CCN1CCOCC1)c(C)n2C(=O)c1cccc(Cl)c1Cl`: the “activity change, negative = inhibition” value is -2.22%.

As for `CCNC(=O)[C@H]1O[C@@H](n2cnc3c(N)ncnc32)[C@H](O)[C@@H]1O`, the “activity change, negative = inhibition” value was -2.81%.

In the case of `C[C@@H]1O[C@@H](O[C@H]2C[C@@H](O)[C@]3(CO)[C@@H]4C(CC[C@]3(O)C2)[C@@]2(O)CC[C@H]([C@@H]3COC(=O)C3)[C@@]2(C)C[C@H]4O)[C@H](O)[C@H](O)[C@H]1O` (stereo partly specified), the “activity change, negative = inhibition” value is 2.45%.

The next assay can be described thus: High Content Imaging Cell-Based qHTS for Inhibitors of the mTORC1 Signaling Pathway in MEF (Tsc2-/-, p53-/-) Cells (AID 2666).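 Further: percent of cells scored positive for phospho-rpS6 Ser235/236 immunostaining by imaging.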 To be noted: series mostly up to 38.3 µM. In a few lines: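 Cells were plated, dosed with compound after 24 hrs, and incubated another 24 hrs at 37 degree Celsius. Fixed cells were immunostained for phospho-rpS6 Ser235/236 and counterstained, and the normalized signal was scored as % active cells against rapamycin and DMSO controls.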
`CCCN1CCC[C@@H](c2cccc(O)c2)C1`: the result was inactive.

Turning to `N#C/C(=C/c1ccc(O)c(O)c1)C(N)=S`, the call was inactive.

In the case of `C[C@H](N)Cc1cccc(C(F)(F)F)c1`, the outcome was inactive.

For the compound `C=CCN(C1=NCCN1)c1c(Cl)cccc1Cl`, the compound was called inactive.

In the case of `CCCN1CCc2cccc3c2[C@H]1Cc1ccc(O)c(O)c1-3`, the compound was classed as inactive.

As to `C=CCN1CCc2cccc3c2[C@H]1Cc1ccc(O)c(O)c1-3`, the call was inactive.

With `N=C(N)c1ccc(CS(=O)(=O)F)cc1`, the compound was classed as inactive.

On to `CCCC[N+]1(C)C2CC(OC(=O)[C@H](CO)c3ccccc3)CC1C1OC12` (stereo partly specified), for which the result was inactive.

For `COc1ccc2c(c1O)-c1cccc3c1[C@@H](C2)N(C)CC3`, the compound was classed as inactive.

In the case of `CN1CC[C@@]2(C)c3cc(OC(=O)Nc4ccccc4)ccc3N(C)[C@@H]12`, the result was inactive.

On to `CC(=O)OCC1=C(C(=O)O)N2C(=O)[C@@H](NC(=O)CCC[C@@H](N)C(=O)O)[C@H]2SC1`, for which the outcome was inactive.

Regarding `CCN1C[C@@]2(COC)C3[C@@H](OC)C4[C@@H]1C3([C@@H]1C[C@]3(O)[C@H](OC(=O)c5ccccc5)[C@@H]1[C@]4(OC(C)=O)[C@@H](O)[C@@H]3OC)[C@H](OC)C[C@H]2O`, the result was inactive.

Take `CC(C)[C@@]1(NC(=O)[C@@H]2C[C@@H]3c4cccc5[nH]cc(c45)C[C@H]3N(C)C2)O[C@@]2(O)[C@@H]3CCCN3C(=O)[C@H](Cc3ccccc3)N2C1=O`: the call was inactive.

For the compound `CC(C)(O)[C@@H]1C2OC(=O)[C@@H]1[C@]1(O)C[C@H]3O[C@]34C(=O)O[C@H]2[C@]14C` (tested in a mixture with another compound), the compound was called inactive.

As for `O=[N+]([O-])/C=C/c1ccc2c(c1)OCO2`, the compound was classed as inactive.

For the compound `N#CCCN`, the call was inactive.

Consider `N[C@@H](Cn1ccc(=O)[nH]c1=O)C(=O)O`, for which the outcome was inactive.

Consider `Cc1cc([C@@H]2CCCN2C)on1`, for which the outcome was inactive.

For `C[N+]1(C)CCc2cc3c(cc2[C@H]1[C@@H]1OC(=O)c2c1ccc1c2OCO1)OCO3`, the compound was called inactive.

In the case of `COc1ccc2c(c1)c(CCN1CCOCC1)c(C)n2C(=O)c1cccc(Cl)c1Cl`, the compound was called inactive.

On to `CCNC(=O)[C@H]1O[C@@H](n2cnc3c(N)ncnc32)[C@H](O)[C@@H]1O`, for which the outcome was inactive.

Consider `C[C@@H]1O[C@@H](O[C@H]2C[C@@H](O)[C@]3(CO)[C@@H]4C(CC[C@]3(O)C2)[C@@]2(O)CC[C@H]([C@@H]3COC(=O)C3)[C@@]2(C)C[C@H]4O)[C@H](O)[C@H](O)[C@H]1O` (stereo partly specified), for which the compound was called inactive.
